Assay [1] is described as follows: ATG_TCF_b_cat_CIS: Attagene CIS-FACTORIAL HepG2 Assay for human T-Cell-Factor with beta-catenin (TCF/b-cat) (AID 2282965; active means hit-call score of the fitted dose curve at least 0.9, where 1 is the maximum; inactive means score below 0.9). The following applies: HepG2 TCF/beta-catenin cis-reporter transcription, actives raise or lower the signal. In a few lines:
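In this cis-format system, transfected HepG2 cells report endogenous transcription factor activity. Readout after 24 h exposure is reporter transcript abundance from RT-PCR and capillary electrophoresis, analysed for gain or loss of signal versus DMSO.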

Assay [2] in a line: ATG_TAL_CIS: Attagene CIS-FACTORIAL HepG2 Assay for human TAL Basal Promoter (AID 2282966; active means hit-call score of the fitted dose curve at least 0.9, where 1 is the maximum; inactive means score below 0.9;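 further: background control endpoint measuring basal TAL promoter reporter mRNA not a specific factor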). The following applies: HepG2 Attagene cis-factorial TAL promoter reporter; actives raise or lower the signal. The gist of the method:
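After 24 hours of chemical exposure, transfected HepG2 cells yielded RNA that was converted to 6-FAM-labelled, HpaI-digested reporter fragments for capillary electrophoresis. Values derive from bidirectional fitting against DMSO controls.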

Assay [3] is described as follows: ATG_TGFb_CIS: Attagene CIS-FACTORIAL HepG2 Assay for human Transforming Growth Factor (TGF) (AID 2282967; active means hit-call score of the fitted dose curve at least 0.9, where 1 is the maximum; inactive means score below 0.9). Conditions: HepG2 Attagene CIS TGFb reporter, mRNA transcription; actives raise or lower the signal. In a few lines:
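Transient MRTU transfection of HepG2 (FuGene 6). Dose 24 h. TriZol RNA, oligo(dT) RT, PCR, 6-FAM primer extension, HpaI cut, CE. Bidirectional fit, DMSO = baseline.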

Assay [4] in a line: ATG_VDRE_CIS: Attagene CIS-FACTORIAL HepG2 Assay for human Vitamin D Receptor Element (VDRE) (AID 2282968; active means hit-call score of the fitted dose curve at least 0.9, where 1 is the maximum; inactive means score below 0.9). The following applies: HepG2 VDRE cis-reporter transcription, actives raise or lower the signal. In a few lines:
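Transfected HepG2 reporter cells, chemical treatment 24 h. RNA isolated, cDNA amplified with reporter-specific primers, products analysed by capillary electrophoresis. Endpoint fitted in both directions versus DMSO.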

For assay [5], the target named is Nuclear receptor subfamily 1 group I member 3 (Homo sapiens) (UniProt Q14994). In words: ATG_CAR_TRANS: Attagene TRANS-FACTORIAL HepG2 Assay for human Constitutive Androstane Receptor (CAR) (AID 2282969).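 Further: activators raise reporter mRNA above DMSO so AC50 marks induction.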 The following applies: HepG2 Attagene TRANS-FACTORIAL CAR reporter. The gist of the method: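 Steps: transient transfection of HepG2 with multiple GAL4-UAS reporter units; 24 h compound incubation; RNA isolation, RT-PCR, 6-FAM primer extension, HpaI digest; capillary electrophoresis. Gain-of-signal relative to DMSO negative control.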
Sequence of Nuclear receptor subfamily 1 group I member 3 (Homo sapiens) (Q14994 whole entry, looked up, the tested form may be a part): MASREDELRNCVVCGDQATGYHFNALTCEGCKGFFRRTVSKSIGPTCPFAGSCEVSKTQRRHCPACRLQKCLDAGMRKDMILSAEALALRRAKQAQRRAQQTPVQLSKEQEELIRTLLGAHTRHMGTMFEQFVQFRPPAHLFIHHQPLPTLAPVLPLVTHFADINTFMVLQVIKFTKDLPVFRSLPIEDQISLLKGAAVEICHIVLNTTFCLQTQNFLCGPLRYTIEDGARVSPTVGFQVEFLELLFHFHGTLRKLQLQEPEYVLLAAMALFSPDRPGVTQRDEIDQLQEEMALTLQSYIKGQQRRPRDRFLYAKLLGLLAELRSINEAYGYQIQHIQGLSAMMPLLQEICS

The nature of assay [6]: ATG_M_19_TRANS: Attagene TRANS-FACTORIAL HepG2 Assay for M19 Transcription Factor (Internal Marker) (AID 2282974). The following applies: HepG2 Attagene TRANS-FACTORIAL M19 internal marker reporter. The gist of the method: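 Background-control readout: after 24 h chemical exposure of transfected HepG2 carrying GAL4-driven reporter units, RNA was reverse-transcribed, amplified, fluorescently labeled and sized by capillary electrophoresis; gain-of-signal fit against DMSO.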

Assay [7] in a line: ATG_GAL4_TRANS: Attagene TRANS-FACTORIAL HepG2 Assay for GAL4 (Internal Marker) (AID 2282976). The following applies: HepG2 Attagene TRANS GAL4 internal marker reporter. The gist of the method:
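First, HepG2 cells were transfected with reporter units under GAL4-UAS control. Next, they were treated with chemical for 24 h. Finally, RNA was reverse-transcribed, PCR-amplified, FAM-labelled and resolved by capillary electrophoresis, with induction scored against DMSO.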

Assay [8] addresses Oxysterols receptor LXR-alpha (Homo sapiens) (UniProt Q13133). Put plainly: ATG_LXRa_TRANS: Attagene TRANS-FACTORIAL HepG2 Assay for human Liver X Receptor alpha (LXRa) (AID 2282980). The following applies: HepG2 Attagene TRANS reporter, LXRa transactivation. The gist of the method:
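Transfect HepG2 with GAL4-UAS multiplex reporter constructs (TRANS format, chimeric receptor-GAL4); treat 24 h; extract RNA, reverse-transcribe, PCR-amplify, FAM-label, HpaI-digest; resolve fragments by capillary electrophoresis. Upward response vs DMSO.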

Assay [9] deals with Oxysterols receptor LXR-beta (Homo sapiens) (UniProt P55055). Put plainly: ATG_LXRb_TRANS: Attagene TRANS-FACTORIAL HepG2 Assay for human Liver X Receptor beta (LXRb) (AID 2282981). Conditions: HepG2 Attagene TRANS GAL4-LXRb reporter, mRNA. In a few lines: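 Liver-derived HepG2 cells transfected with Gal4-responsive reporters were dosed for 24 h. Activation was scored as rise in reporter mRNA, by RT-PCR and capillary electrophoresis, above DMSO baseline.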
Sequence of Oxysterols receptor LXR-beta (Homo sapiens) (P55055 whole entry, looked up, the tested form may be a part): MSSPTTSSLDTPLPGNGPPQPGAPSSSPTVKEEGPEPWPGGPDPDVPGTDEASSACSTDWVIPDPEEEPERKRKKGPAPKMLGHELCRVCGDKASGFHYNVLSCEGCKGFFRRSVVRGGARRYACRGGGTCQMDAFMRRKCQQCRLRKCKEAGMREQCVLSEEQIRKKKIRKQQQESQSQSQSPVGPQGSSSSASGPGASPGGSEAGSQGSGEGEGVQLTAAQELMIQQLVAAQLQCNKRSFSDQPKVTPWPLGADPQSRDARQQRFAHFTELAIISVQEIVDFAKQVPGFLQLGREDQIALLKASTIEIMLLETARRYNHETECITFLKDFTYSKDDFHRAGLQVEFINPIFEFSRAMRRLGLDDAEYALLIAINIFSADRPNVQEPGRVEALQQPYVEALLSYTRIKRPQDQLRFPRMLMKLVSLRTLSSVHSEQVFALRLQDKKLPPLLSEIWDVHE

The target in assay [10] is Hepatocyte nuclear factor 4-alpha (Homo sapiens) (UniProt P41235). In words: ATG_HNF4a_TRANS: Attagene TRANS-FACTORIAL HepG2 Assay for human Hepatocyte Nuclear Factor 4 alpha (HNF4a) (AID 2282982). Conditions: HepG2 HNF4a transactivation reporter, mRNA readout. The gist of the method: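 Using HepG2 liver cells transfected with GAL4-UAS reporter units, chemical-induced mRNA increases were assessed after 24 hours. Fluorescent RT-PCR fragments were separated by capillary electrophoresis and compared with DMSO negative controls.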
Sequence of Hepatocyte nuclear factor 4-alpha (Homo sapiens) (P41235 whole entry, looked up, the tested form may be a part): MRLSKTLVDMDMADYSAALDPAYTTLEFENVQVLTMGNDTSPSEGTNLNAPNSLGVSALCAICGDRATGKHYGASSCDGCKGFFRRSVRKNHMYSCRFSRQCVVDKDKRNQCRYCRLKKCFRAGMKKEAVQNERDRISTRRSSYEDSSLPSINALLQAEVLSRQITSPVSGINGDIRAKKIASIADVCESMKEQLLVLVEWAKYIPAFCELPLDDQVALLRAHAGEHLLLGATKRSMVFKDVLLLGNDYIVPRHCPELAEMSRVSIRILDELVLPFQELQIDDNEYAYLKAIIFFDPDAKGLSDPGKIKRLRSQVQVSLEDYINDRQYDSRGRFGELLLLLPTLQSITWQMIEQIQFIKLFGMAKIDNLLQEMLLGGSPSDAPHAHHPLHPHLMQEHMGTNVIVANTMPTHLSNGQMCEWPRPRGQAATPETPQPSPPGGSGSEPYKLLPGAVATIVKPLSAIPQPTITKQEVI

A short description of assay [11]: ATG_M_32_TRANS: Attagene TRANS-FACTORIAL HepG2 Assay for M32 Transcription Factor (Internal Marker) (AID 2282984).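 Further: transcript level of a background control reporter unit measured by RT-PCR and capillary electrophoresis.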 The following applies: HepG2 Attagene TRANS M32 internal marker reporter. In a few lines:
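Fluorescence-detected mRNA induction, HepG2 liver cells, 24 h after dosing. Multiple GAL4-UAS reporter units introduced by transient transfection; background-control endpoint analysed for gain of signal against DMSO.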

The target of assay [12] is Nuclear receptor subfamily 4 group A member 2 (Homo sapiens) (UniProt P43354). In words: ATG_NURR1_TRANS: Attagene TRANS-FACTORIAL HepG2 Assay for human Nuclear Receptor Related Protein 1 (NURR1) (AID 2282985). The following applies: HepG2 Attagene TRANS reporter, mRNA readout. The gist of the method:
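Chimeric NR-Gal4 proteins were expressed in human HepG2 cells bearing GAL4-UAS reporter units, and induced reporter mRNA was quantified 24 h post-dosing by RT-PCR and capillary electrophoresis.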

In assay [13] the target is Transcriptional activator Myb (Homo sapiens) (UniProt P10242). In words: ATG_Myb_CIS: Attagene CIS-FACTORIAL HepG2 Assay for human Myeloblastosis (Myb) Proto-Oncogene Transcription Factor (AID 2282986; active means hit-call score of the fitted dose curve at least 0.9, where 1 is the maximum; inactive means score below 0.9). The following applies: HepG2 Attagene CIS-FACTORIAL Myb reporter transcription; actives raise or lower the signal. In a few lines:
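Reporter mRNA is quantified by RT-PCR and capillary electrophoresis 24 h after dosing HepG2 cells transfected with cis-regulated reporter units, which track endogenous transcription factor activity. Gain and loss of signal are fitted versus DMSO baseline.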

Assay [14] addresses Estrogen receptor (Homo sapiens) (UniProt P03372). In words: ATG_ERa_TRANS: Attagene TRANS-FACTORIAL HepG2 Assay for human Estrogen Receptor alpha (ERa) (AID 2282970). The following applies: HepG2 Attagene TRANS ERa GAL4 reporter, mRNA. In a few lines: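 Liver-derived HepG2 cells expressing chimeric nuclear receptor-Gal4 proteins from transient transfection were exposed for 24 hours. Gain of reporter mRNA signal versus DMSO, read by capillary electrophoresis of FAM-labelled PCR products, was recorded.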

The target in assay [15] is Steroid hormone receptor ERR1 (Homo sapiens) (UniProt P11474). Put plainly: ATG_ERRa_TRANS: Attagene TRANS-FACTORIAL HepG2 Assay for human Estrogen-Related Receptor alpha (ERRa) (AID 2282971). The following applies: HepG2 Attagene TRANS reporter, ERRa transactivation. The gist of the method:
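Reporter transcript induction was quantified by RT-PCR and capillary electrophoresis of FAM-labelled, HpaI-cut products after 24 h treatment of HepG2 cells carrying transiently transfected GAL4-UAS reporter units and an exogenous ERRa-Gal4 fusion; activity scored as increase over DMSO.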

The target in assay [16] is X-box-binding protein 1 (Homo sapiens) (UniProt P17861). Put plainly: ATG_Xbp1_CIS: Attagene CIS-FACTORIAL HepG2 Assay for human X-box Binding Protein 1 (XBP1) (AID 2282972; active means hit-call score of the fitted dose curve at least 0.9, where 1 is the maximum; inactive means score below 0.9). The following applies: HepG2 XBP1 cis-element reporter, Attagene multiplex; actives raise or lower the signal. The gist of the method:
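Multiplexed cis-reporter readout in transfected HepG2 liver cells. Exposure lasted 24 hours. Activity in either direction was fitted against DMSO as negative control and baseline.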

For assay [17], the target named is Estrogen-related receptor gamma (Homo sapiens) (UniProt P62508). Put plainly: ATG_ERRg_TRANS: Attagene TRANS-FACTORIAL HepG2 Assay for human Estrogen-Related Receptor gamma (ERRg) (AID 2282977).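 Further: hits increase reporter signal over DMSO so potencies reflect activators.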 Conditions: HepG2 Attagene TRANS reporter, ERRg transactivation. The gist of the method:
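Readout: fluorescent reporter-mRNA fragments resolved by capillary electrophoresis after RT-PCR and HpaI cut. Cells: transiently transfected HepG2 carrying GAL4-UAS reporters driven by exogenous NR-Gal4 chimeras, dosed 24 h. Activity fitted upward relative to DMSO baseline.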

Assay [18] deals with Glucocorticoid receptor (Homo sapiens) (UniProt P04150). In words: ATG_GR_TRANS: Attagene TRANS-FACTORIAL HepG2 Assay for human Glucocorticoid Receptor (GR) (AID 2282978).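 Further: activators score as hits since higher reporter transcript over DMSO is fitted.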 The following applies: HepG2 Attagene TRANS GR reporter, mRNA transcription. In a few lines: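 Readout is reporter transcript from a chimeric GR-Gal4 acting on GAL4-UAS in transfected human HepG2 liver cells after 24 h exposure, quantified by RT-PCR and capillary electrophoresis. Activation fitted upward against DMSO.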
Sequence of Glucocorticoid receptor (Homo sapiens) (P04150 whole entry, looked up, the tested form may be a part): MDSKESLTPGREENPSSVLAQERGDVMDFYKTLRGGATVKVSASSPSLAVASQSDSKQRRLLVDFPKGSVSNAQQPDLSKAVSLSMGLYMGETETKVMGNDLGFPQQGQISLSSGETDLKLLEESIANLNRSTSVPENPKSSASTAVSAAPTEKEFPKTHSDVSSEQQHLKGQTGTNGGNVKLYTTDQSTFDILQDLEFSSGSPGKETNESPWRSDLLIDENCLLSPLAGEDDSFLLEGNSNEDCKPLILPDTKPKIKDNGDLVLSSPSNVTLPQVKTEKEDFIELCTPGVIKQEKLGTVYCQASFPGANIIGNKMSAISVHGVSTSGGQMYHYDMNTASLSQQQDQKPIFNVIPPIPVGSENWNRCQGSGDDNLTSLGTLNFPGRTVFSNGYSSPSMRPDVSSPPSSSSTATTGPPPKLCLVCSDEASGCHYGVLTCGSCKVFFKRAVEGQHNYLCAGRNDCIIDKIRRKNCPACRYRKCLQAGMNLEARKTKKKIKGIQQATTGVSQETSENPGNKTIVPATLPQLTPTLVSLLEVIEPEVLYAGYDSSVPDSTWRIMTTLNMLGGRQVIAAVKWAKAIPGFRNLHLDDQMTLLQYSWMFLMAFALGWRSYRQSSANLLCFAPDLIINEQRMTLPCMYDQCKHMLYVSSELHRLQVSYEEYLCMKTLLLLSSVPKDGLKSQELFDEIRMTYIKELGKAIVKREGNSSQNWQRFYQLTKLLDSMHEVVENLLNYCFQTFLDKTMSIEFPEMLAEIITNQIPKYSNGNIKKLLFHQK

Assay [19] deals with Bile acid receptor (Homo sapiens) (UniProt Q96RI1). In words: ATG_FXR_TRANS: Attagene TRANS-FACTORIAL HepG2 Assay for Farnesoid X Receptor (FXR) (AID 2282979).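 Further: hits raise reporter mRNA above DMSO so AC50 marks FXR activation.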 Conditions: HepG2 Attagene TRANS FXR-GAL4 reporter transcription. The gist of the method: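 Transient transfection of HepG2 with multiplexed GAL4-UAS reporter units; exogenous FXR-GAL4 chimera. Dose 24 h → TriZol RNA → oligo(dT) RT → PCR, 6-FAM primer extension, HpaI cut → CE. Gain vs DMSO.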
Sequence of Bile acid receptor (Homo sapiens) (Q96RI1 whole entry, looked up, the tested form may be a part): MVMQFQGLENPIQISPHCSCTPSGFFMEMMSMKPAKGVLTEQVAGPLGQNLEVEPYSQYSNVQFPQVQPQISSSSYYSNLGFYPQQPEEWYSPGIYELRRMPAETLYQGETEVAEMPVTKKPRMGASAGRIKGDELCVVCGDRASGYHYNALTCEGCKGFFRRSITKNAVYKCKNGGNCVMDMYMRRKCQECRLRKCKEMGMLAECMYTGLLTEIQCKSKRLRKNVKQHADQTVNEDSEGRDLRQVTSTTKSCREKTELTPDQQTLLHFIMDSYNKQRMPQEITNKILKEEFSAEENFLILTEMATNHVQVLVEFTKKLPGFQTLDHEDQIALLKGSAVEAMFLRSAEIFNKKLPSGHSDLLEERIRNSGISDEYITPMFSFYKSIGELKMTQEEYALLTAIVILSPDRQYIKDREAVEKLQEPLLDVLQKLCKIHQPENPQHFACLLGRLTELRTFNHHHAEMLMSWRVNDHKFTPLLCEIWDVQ

Assay [20] can be described thus: ATG_M_06_TRANS: Attagene TRANS-FACTORIAL HepG2 Assay for M06 Transcription Factor (Internal Marker) (AID 2282983).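 Further: reporter transcript level by RT-PCR then capillary electrophoresis fluorescence.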 Conditions: HepG2 Attagene TRANS M06 internal marker reporter. The gist of the method: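 Background control endpoint: reporter mRNA from transiently transfected HepG2 after 24 h dosing, detected by RT-PCR with capillary electrophoresis fluorescence. Analysed for gain versus DMSO.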

The structures appear in SMILES notation. Records with an inconclusive call do not appear. Active and inactive are the calls of the source. How the source made its calls, unless noted: active means hit-call score of the fitted dose curve at least 0.9, where 1 is the maximum; inconclusive means response in the unintended direction; inactive means score below 0.9.

Sequence of Oxysterols receptor LXR-alpha (Homo sapiens) (Q13133 whole entry, looked up, the tested form may be a part): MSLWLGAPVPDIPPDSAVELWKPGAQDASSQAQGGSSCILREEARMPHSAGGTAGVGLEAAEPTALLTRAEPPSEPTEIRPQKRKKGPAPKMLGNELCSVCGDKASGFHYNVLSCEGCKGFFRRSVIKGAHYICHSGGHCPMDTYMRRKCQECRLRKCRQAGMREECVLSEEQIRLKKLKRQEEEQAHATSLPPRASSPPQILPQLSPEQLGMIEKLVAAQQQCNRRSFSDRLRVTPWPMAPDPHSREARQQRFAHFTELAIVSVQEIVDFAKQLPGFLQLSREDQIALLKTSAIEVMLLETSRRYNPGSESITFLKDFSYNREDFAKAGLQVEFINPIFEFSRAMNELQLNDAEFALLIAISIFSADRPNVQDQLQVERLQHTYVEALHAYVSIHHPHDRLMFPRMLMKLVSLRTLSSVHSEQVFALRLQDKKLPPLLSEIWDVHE
Sequence of X-box-binding protein 1 (Homo sapiens) (P17861 whole entry, looked up): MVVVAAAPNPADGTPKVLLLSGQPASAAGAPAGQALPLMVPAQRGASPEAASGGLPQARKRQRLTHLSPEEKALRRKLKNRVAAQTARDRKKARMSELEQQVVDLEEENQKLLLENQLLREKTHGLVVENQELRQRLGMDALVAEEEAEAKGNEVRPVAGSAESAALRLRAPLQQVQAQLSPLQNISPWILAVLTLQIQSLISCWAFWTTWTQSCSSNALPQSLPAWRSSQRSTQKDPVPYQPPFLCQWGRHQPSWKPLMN
Sequence of Estrogen receptor (Homo sapiens) (P03372 whole entry, looked up, the tested form may be a part): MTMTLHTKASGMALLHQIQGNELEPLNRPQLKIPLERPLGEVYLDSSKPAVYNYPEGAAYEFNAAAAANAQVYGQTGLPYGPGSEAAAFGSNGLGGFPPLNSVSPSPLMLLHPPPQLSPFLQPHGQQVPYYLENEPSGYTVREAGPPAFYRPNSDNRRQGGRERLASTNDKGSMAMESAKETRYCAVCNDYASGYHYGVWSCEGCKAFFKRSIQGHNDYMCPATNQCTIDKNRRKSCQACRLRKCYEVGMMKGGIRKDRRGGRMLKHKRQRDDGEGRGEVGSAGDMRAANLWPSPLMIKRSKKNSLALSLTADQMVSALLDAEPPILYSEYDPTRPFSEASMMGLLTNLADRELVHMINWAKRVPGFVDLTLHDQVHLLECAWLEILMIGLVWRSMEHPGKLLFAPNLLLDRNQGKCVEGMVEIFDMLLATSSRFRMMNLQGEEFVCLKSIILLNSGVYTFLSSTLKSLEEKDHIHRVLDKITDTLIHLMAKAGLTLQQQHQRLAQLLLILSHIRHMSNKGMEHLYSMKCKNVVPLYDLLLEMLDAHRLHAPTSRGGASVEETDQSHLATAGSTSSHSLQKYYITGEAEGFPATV
Sequence of Transcriptional activator Myb (Homo sapiens) (P10242 whole entry, looked up): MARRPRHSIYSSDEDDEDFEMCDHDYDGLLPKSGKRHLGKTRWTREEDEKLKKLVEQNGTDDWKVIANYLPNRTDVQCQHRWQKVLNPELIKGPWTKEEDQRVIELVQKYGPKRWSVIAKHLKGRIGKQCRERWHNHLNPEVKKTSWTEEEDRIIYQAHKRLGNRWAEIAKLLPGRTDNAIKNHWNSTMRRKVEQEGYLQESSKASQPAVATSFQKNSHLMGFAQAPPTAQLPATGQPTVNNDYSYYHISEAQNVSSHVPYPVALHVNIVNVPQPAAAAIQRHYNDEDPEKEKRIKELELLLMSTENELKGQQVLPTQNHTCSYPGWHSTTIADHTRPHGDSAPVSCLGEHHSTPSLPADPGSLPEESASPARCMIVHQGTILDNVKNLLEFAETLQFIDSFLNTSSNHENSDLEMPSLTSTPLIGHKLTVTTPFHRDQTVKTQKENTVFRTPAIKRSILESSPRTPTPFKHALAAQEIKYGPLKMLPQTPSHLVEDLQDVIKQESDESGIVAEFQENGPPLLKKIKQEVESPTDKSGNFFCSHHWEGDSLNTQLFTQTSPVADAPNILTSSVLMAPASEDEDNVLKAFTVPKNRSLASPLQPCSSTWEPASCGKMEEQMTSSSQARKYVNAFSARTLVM
Sequence of Estrogen-related receptor gamma (Homo sapiens) (P62508 whole entry, looked up, the tested form may be a part): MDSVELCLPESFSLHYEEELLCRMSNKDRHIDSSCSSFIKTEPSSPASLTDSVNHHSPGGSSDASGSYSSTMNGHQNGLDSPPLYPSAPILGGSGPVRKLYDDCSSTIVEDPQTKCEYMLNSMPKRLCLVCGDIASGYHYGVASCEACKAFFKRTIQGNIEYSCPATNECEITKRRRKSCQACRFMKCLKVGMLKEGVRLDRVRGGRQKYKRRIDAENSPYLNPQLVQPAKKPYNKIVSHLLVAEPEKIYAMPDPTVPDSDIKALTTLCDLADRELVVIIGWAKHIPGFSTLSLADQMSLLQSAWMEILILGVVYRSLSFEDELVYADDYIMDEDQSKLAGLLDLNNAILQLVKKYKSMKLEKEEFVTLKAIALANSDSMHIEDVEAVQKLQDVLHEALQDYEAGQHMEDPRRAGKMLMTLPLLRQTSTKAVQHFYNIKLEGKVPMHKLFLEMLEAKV

Consider `COc1ccccc1NC(=O)CC(C)=O`, for which the outcome in assay [1], in [2], in [3], in assay [5], in [6] and in assay [7] was inactive. Besides, the molecule was called inactive in [8], in [9], in [10], in [11], in [12] and in assay [13]. Besides, the AC50 in assay [4] was 68.2 µM (active).
For the molecule `CCCCCCCCCO`, the molecule was classed as inactive in [1], in [2], in [3], in [4], in assay [14] and in assay [15]. Also, the call in [16], in [6], in assay [7], in assay [17], in assay [18] and in assay [19] was inactive. For the same molecule, the molecule was called inactive in [8], in [9], in [11] and in assay [13].
With `C1COCO1`, the molecule was called inactive in assay [1], in assay [2], in [3], in [4], in assay [14] and in assay [15]. The molecule was called inactive in assay [16], in assay [6], in assay [17], in assay [8], in assay [11] and in [13].
As to `CC(C)(C)C1CCC(O)CC1` (stereo unspecified), the outcome in assay [1], in [2], in [3], in [4], in assay [16] and in assay [6] was inactive. Moreover, the call in assay [8], in [20] and in assay [13] was inactive. Also, the AC50 in assay [14] was 29.2 µM (active).
Turning to `NC(=O)c1cccnc1`, the molecule was classed as inactive in assay [1], in [2], in assay [3], in assay [4], in assay [14] and in assay [16]. Further, the molecule was called inactive in [6], in assay [7], in [18], in [19], in assay [10] and in [11]. The molecule was called inactive in assay [13].
On to `COc1ccccc1O`, for which the result in assay [1], in [2], in assay [3], in assay [4], in assay [14] and in [16] was inactive. For the same molecule, the molecule was classed as inactive in assay [6], in assay [7], in [18], in assay [19], in assay [8] and in [13].

These data come from PubChem BioAssay (EPA / NIEHS).
